# Measured values: publication PMC11574364
# Columns and labels:
# Test in all cases: protein domain microarray probed with biotinylated miRNA; Domain array: 20 mM Tris-HCl pH 7.4, 200 mM KCl, 0.2 mM EDTA, 0.05% NP40, 2 ug/ul heparin, overnight 4 C. ORF array: PBS pH 7.0 with RNase inhibitor, 100 ng RNA; high values mean tight binding
# Conditions in all cases: ssRNA
# HUR = HUR (Homo sapiens, UniProt Q15717)
# PABPC4L = PABPC4L (Homo sapiens, UniProt P0CB38)
# snRNP B2 = snRNP B2 (Homo sapiens, UniProt P08579)
# YTHDC1 = YTHDC1 (Homo sapiens, UniProt Q96MU7)
# snRNP A = snRNP A (Homo sapiens, UniProt P09012)
# SLIRP = SLIRP (Homo sapiens, UniProt Q9GZT3)
# SF3B6 = SF3B6 (Homo sapiens, UniProt Q9Y3B4)
# SFRS9 = SFRS9 (Homo sapiens, UniProt Q13242)
# SFRS9, sequence (Q13242 whole entry): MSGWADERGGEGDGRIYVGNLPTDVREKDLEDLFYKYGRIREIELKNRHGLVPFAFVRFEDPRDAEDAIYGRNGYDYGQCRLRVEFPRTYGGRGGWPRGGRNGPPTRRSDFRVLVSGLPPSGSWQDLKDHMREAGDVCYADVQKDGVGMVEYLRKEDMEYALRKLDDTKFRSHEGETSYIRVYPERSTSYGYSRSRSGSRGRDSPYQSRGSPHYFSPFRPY
# PABPC4L, sequence (P0CB38 whole entry): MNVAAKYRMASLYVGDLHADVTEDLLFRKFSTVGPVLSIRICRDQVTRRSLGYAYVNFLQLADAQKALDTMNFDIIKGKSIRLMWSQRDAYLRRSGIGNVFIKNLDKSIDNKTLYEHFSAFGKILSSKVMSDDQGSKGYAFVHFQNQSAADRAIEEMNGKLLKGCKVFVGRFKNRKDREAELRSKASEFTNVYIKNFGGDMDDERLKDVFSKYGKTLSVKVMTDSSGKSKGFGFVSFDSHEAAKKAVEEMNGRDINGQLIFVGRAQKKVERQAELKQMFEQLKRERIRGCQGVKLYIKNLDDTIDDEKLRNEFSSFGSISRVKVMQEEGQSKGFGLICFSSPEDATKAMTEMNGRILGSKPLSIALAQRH
# SF3B6, sequence (Q9Y3B4 whole entry): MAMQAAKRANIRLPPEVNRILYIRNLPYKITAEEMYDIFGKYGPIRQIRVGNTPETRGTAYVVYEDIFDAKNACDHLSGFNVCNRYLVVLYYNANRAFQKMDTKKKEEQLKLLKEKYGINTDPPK
# HUR, sequence (Q15717 whole entry): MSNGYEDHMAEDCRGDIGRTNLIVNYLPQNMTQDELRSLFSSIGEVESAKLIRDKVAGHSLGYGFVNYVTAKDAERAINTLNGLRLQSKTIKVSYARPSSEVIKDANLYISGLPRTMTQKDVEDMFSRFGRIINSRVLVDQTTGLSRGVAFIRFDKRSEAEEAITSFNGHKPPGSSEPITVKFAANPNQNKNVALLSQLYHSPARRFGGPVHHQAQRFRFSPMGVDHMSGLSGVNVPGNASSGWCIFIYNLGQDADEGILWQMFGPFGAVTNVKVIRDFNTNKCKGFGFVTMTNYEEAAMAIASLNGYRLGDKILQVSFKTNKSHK
# snRNP A, sequence (P09012 whole entry): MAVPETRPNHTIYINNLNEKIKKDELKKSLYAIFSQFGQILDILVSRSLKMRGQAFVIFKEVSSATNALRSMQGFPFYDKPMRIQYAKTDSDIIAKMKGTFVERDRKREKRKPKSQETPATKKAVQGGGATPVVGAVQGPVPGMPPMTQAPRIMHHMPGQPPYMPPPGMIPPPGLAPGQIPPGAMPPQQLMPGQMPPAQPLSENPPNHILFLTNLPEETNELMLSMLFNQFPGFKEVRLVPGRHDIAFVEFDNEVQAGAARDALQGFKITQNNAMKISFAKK
# snRNP B2, sequence (P08579 whole entry): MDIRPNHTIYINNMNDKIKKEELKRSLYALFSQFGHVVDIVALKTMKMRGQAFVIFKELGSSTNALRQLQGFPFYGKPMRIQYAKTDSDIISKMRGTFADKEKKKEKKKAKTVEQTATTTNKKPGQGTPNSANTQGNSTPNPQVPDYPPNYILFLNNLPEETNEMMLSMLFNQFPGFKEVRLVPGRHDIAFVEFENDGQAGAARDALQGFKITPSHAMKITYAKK
Sequence,binding signal (HUR),binding signal (PABPC4L),binding signal (snRNP B2),binding signal (YTHDC1),binding signal (snRNP A),binding signal (SLIRP),binding signal (SF3B6),binding signal (SFRS9)
AGAGGUAGUAGGUUGCAUAGUU,1350 ± 50 fluorescence intensity,466 ± 20.9 fluorescence intensity,147 ± 5.66 fluorescence intensity,80.4 ± 1.63 fluorescence intensity,342 ± 6.74 fluorescence intensity,104 ± 2.51 fluorescence intensity,117.8 ± 0.707 fluorescence intensity,273 ± 31 fluorescence intensity
UGAGGUAGUAGGUUGUGUGGUU,1300 ± 85.7 fluorescence intensity,523 ± 82.5 fluorescence intensity,296 ± 33.8 fluorescence intensity,179 ± 8.44 fluorescence intensity,236.6 ± 1.37 fluorescence intensity,232 ± 20.1 fluorescence intensity,282 ± 3.13 fluorescence intensity,580 ± 35.6 fluorescence intensity
UAGCUUAUCAGACUGAUGUUGA,219 ± 16.5 fluorescence intensity,,24.4 ± 2.86 fluorescence intensity,,25.3 ± 14.1 fluorescence intensity,24.4 ± 1.37 fluorescence intensity,,54.9 ± 6.63 fluorescence intensity
CAGUGCAAUGAUGAAAGGGCAU,652.6 ± 4.58 fluorescence intensity,380 ± 28.5 fluorescence intensity,164 ± 16.3 fluorescence intensity,64.9 ± 3.94 fluorescence intensity,224 ± 14.6 fluorescence intensity,55.4 ± 6.36 fluorescence intensity,58.7 ± 1.9 fluorescence intensity,370 ± 18.4 fluorescence intensity
UGAGGUAGUAGGUUGUAUGGUU,1165 ± 9.92 fluorescence intensity,506 ± 42.2 fluorescence intensity,184 ± 4.53 fluorescence intensity,122.4 ± 0.332 fluorescence intensity,372 ± 10.2 fluorescence intensity,107 ± 4.07 fluorescence intensity,136 ± 26.8 fluorescence intensity,343 ± 5.06 fluorescence intensity
UGAGGUAGUAGGUUGUAUAGUU,477 ± 14 fluorescence intensity,129 ± 51.7 fluorescence intensity,43.98 ± 0.219 fluorescence intensity,25.3 ± 0.502 fluorescence intensity,28 ± 0.686 fluorescence intensity,32.41 ± 0.262 fluorescence intensity,31.6 ± 1.95 fluorescence intensity,37.9 ± 10.5 fluorescence intensity
